# ± gives the standard deviation of the averaged measurements.
# B1: to (protein)
# chain: MFAIAFAVVLCLLVSVDAKFPEDPKPCKYGDGECIMKLCNTLFSENSAEGDPGLNLMQLDPLKVDRMVISQGESSSPVGITLTFTDNLLYGIKDQRIVKVKGFGRDLTAKHEVKIVTKTFSLVGPYNIQGKVLILPISGTGQSNMTMVNVRAIVSFSGKPLVKNGETYLDVTDLKITMKPESSHYHFSNLFNGDKALGDNMNVFLNENSEAIYKETAKAIDRSFGKLYLGVVKGVFSKLPYAKFFADES
# B2: CG8306 (protein)
# chain: MASSPITDFYAGRNVFITGATGFVGVTIVEKLLRDVPNVGTLYLLMRAKKGKSVQERLEELKKNSVFDKFKELQLQSRLSKIVPIEGDVGLEHLGISPKDRQTLIDNVNVVFHSAATLDFFQSLKETTNINLRGTRRVVELCQQIKNLDALVHVSSAYVNAYLTKVEEKLYPAPEDPEKIIQLSETLNDDALKELEPKLLKDHPNTYTFTKHLAEHEVANVASKFPCGIVRPSMITAAWKEPIPGWTISKNGPQGFFMGASKGVLRRLPLDPSIIMDYIPIDVVVNGIITTGYYVNSLQAKNGGRPADLQIFHLTSSTYKPFRFELMTDKINSYLHDYPLNSAVWYPNLRLVKSLWVFRLSAILFHFIPAIILDLVTKIGGGRPILVRLHKNVWNSLNTLEKFIFTEWHFDSKRLLALSKTLNIVDKKKFFIDIGELAWDEYFSNTILGVRQYLSKEPIKNLEKARRKDKILLGLHVALQLSFWYGVFKLIVCLTGISTAKAALVLPVLYYLFGLL
# B3: sgg (protein)
# chain: MSGRPRTSSFAEGNKQSPSLVLGGVKTCSRDGSKITTVVATPGQGTDRVQEVSYTDTKVIGNGSFGVVFQAKLCDTGELVAIKKVLQDRRFKNRELQIMRKLEHCNIVKLLYFFYSSGEKRDEVFLNLVLEYIPETVYKVARQYAKTKQTIPINFIRLYMYQLFRSLAYIHSLGICHRDIKPQNLLLDPETAVLKLCDFGSAKQLLHGEPNVSYICSRYYRAPELIFGAINYTTKIDVWSAGCVLAELLLGQPIFPGDSGVDQLVEVIKVLGTPTREQIREMNPNYTEFKFPQIKSHPWQKVFRIRTPTEAINLVSLLLEYTPSARITPLKACAHPFFDELRMEGNHTLPNGRDMPPLFNFTEHELSIQPSLVPQLLPKHLQNASGPGGNRPSAGGAASIAASGSTSVSSTGSGASVEGSAQPQSQGTAAAAGSGSGGATAGTGGASAGGPGSGNNSSSGGASGAPSAVAAGGANAAVAGGAGGGGGAGAATAAATATGAIGATNAGGANVTDS
# B4: bol (protein)
# chain: MHKIAAAPPPSATPGGGLETPLAAPKYGTLIPNRIFVGGISGDTTEADLTRVFSAYGTVKSTKIIVDRAGVSKGYGFVTFETEQEAQRLQADGECVVLRDRKLNIAPAIKKQPNPLQSIVATNGAVYYTTTPPAPISNIPMDQFAAAVYPPAAGVPAIYPPSAMQYQPFYQYYSVPMNVPTIWPQNYQENHSPLLHSPTSNPHSPHSQSHPQSPCWSIEDLRDTLPRV
# B5: CanB (protein)
# chain: MGNETSLPMDMCSNFDADEIRRLGKRFRKLDLDNSGALSIDEFMSLPELQQNPLVQRVIDIFDADGNGEVDFKEFIQGVSQFSVRGDKLSKLRFAFRIYDMDNDGYISNGELFQVLKMMVGNNLKDTQLQQIVDKTICFADKDEDGKISFDEFCSVVGNTDIHKKMVVDV
# B6: Caf1-55 (protein)
# chain: MVDRSDNAAESFDDAVEERVINEEYKIWKKNTPFLYDLVMTHALEWPSLTAQWLPDVTKQDGKDYSVHRLILGTHTSDEQNHLLIASVQLPSEDAQFDGSHYDNEKGEFGGFGSVCGKIEIEIKINHEGEVNRARYMPQNACVIATKTPSSDVLVFDYTKHPSKPEPSGECQPDLRLRGHQKEGYGLSWNPNLNGYLLSASDDHTICLWDINATPKEHRVIDAKNIFTGHTAVVEDVAWHLLHESLFGSVADDQKLMIWDTRNNNTSKPSHTVDAHTAEVNCLSFNPYSEFILATGSADKTVALWDLRNLKLKLHSFESHKDEIFQVQWSPHNETILASSGTDRRLHVWDLSKIGEEQSTEDAEDGPPELLFIHGGHTAKISDFSWNPNEPWIICSVSEDNIMQVWQMAENVYNDEEPEIPASELETNTA
# B7: Lasp (protein)
# chain: MNKTCARCQKVVYPIEELKCLDKTWHKTCFKCTECGMTLNMKTYKGYNKMPYCEAHIPKAKATAIADTPELKRIAENTKIQSNVKYHADFEKAKGKFTQVADDPETLRIKQNTKHISNVAYHGDLEKKAAMEKQRGSAEVSDSSNESEYFSEQLAAEQFSQYAPTASPIPPAATTLHQQQQQLQHQQQQQYQQHQQQLQQQQHQHQHYLQQQQQTLPPPPIQHQQYNTAAITPTYQQLQQQQQQQQQQRAQQQQLHDPYAHYQQPQALRQQQQQQQQQQQQLLQQQAIKQASHLYPTATSQQQQMPPPQSPANPQQQALNSYNEMRSAILQNSHHPSGNSVDQYDQPQQQQHQPQQQSTNPTLVAAQQQQSHHSLLNNNASNGGISHSHHSNINNNGHGSQNQMLPPQMRRSAASVVAYDGNSKQQVAAGPGAAQNHLQQLYASPNYAAVTPSENSINVKQHASNGHMPNQQQQHVAGGSNIGKIADYDPLTDGPRVVPNAGRSSTTLVYSSEPRGNQGGNSVYPKRIGSVSDIDPANGIYGSLTAAEQAHQQQKHQQYYQQVQMMQQQEHPPQQQQMRQQPSYSSLQEKQSRQSTAMRVYRAIYDYEAQDVDEVSFREGDVIFEVESIDSGWMTGRVERTGKTGMLPANYVEQAVI
# B8: Npc2a (protein)
# chain: MLRYAVIACAALVVFAGALEFSDCGSKTGKFTRVAIEGCDTTKAECILKRNTTVSFSIDFALAEEATAVKTVVHGKVLGIEMPFPLANPDACVDSGLKCPLEKDESYRYTATLPVLRSYPKVSVLVKWELQDQDGADIICVEIPAKIQ
# B9: CSN7 (protein)
# chain: MTQDMLLGNEEPSKSKETFLEKFCVLAKSSTGAALLDVIRQALEAPNVFVFGELLAEPSVLQLKDGPDSKHFETLNLFAYGTYKEYRAQPEKFIELTPAMQKKLQHLTIVSLAIKAKSIPYALLLSELEIDNVRHLEDIIIEAIYADIIHGKLFQNTRILEVDYAQGRDIPPGYTGQIVETLQAWVNSCDSVSNCIEMQIKYANAEKSKRLINKERVEQDLINLKKVLKSQTSDSDESMQIDTHGPGTSGGLGQSELRKKPSKLRNPRSAAVGLKFSK
# B10: Tollo (protein)
# chain: MLATTHMLYVLIATCVIPIFGAALSKTVLYQAPDECRWSGGGEHDITLVCHLRTINSELENTNFSVIQPQNTVRLRLECNDALFFQSSLSPDSFRSLVELRDLTIEYCKLGNLTDGSFRGLQELRNLTIRTHNGDWSTMSLEMASNSFVEFRQLERLDLSLNNIWLIPDGMVCPLKSLQHLNASYNKIQDISNFYFSASLSSRKARVCGSTLQSLDLSANKMVSLPTAMLSALGRLTHLNMAKNSMSFLADRAFEGLLSLRVVDLSANRLTSLPPELFAETKQLQEIYLRNNSINVLAPGIFGELAELLVLDLASNELNSQWINAATFVGLKRLMMLDLSANKISRLEAHIFRPLASLQILKLEDNYIDQLPGGIFADLTNLHTLILSRNRISVIEQRTLQGLKNLLVLSLDFNRISRMDQRSLVNCSQLQDLHLNDNKLQAVPEALAHVQLLKTLDVGENMISQIENTSITQLESLYGLRMTENSLTHIRRGVFDRMSSLQILNLSQNKLKSIEAGSLQRNSQLQAIRLDGNQLKSIAGLFTELPNLVWLNISGNRLEKFDYSHIPIGLQWLDVRANRITQLGNYFEIESELSLSTFDASYNLLTEITASSIPNSVEVLYLNDNQISKIQPYTFFKKPNLTRVDLVRNRLTTLEPNALRLSPIAEDREIPEFYIGHNAYECDCNLDWLQKVNRESRTQPQLMDLDQIHCRLAYARGSSHVSLIEAKSDDFLCKYASHCFALCHCCDFQACDCKMECPDRCSCYHDQSWTSNVVDCSRASYEQTLPSHIPMDSTQLYLDGNNFRELQSHAFIGRKRLKVLHLNHSRIEVLHNRTFYGLLELEVLQLQSNQLKALNGNEFQGLDNLQELYLQHNAIATIDTLTFTHLYHLKILRLDHNAITSFAVWNFLPSYLNELRLASNPWTCSCEFIDKLRDYINRHEYVVDKLKMKCDVISGNSTQQMVIYPGSGEPASLPVVQCSQTLPLGLDNNFNYAEQAGGENASNATSTKMILNQPPKLDYIPILVAILTAFIFVMICISLVFIFRQEMRVWCHSRFGVRLFYNAQKDVDKNEREKLFDAFVSYSSKDELFVNEELAPMLEMGEHRYKLCLHQRDFPVGGYLPETIVQAIDSSRRTIMVVSENFIKSEWCRFEFKSAHQSVLRDRRRRLIVIVLGEVPQKELDPDLRLYLKTNTYLQWGDKLFWQKLRFALPDVSSSQRSNVAGQSCHVPINHASYHHHHHVHQQAMPLPHSVHHHQQQFMLPPPPQQPGSFRRQPSLHQQQQQQQQIRGNNNTTQQQQQQQAALLMGGGSVGGPAPQMIPLAGGIQQQSLPLPPNQQPTPASRNLHM
# B11: Usp30 (protein)
# chain: MESEKILMAAGVTVAAVVGAFVFWGPSGSRLRQRRGQIAGLHNFGLTCFLNTLLQAMAACPQFIAWLQLYNNASPDRKSLITSMLNTLEVVNGTHATLRGDPYSPGAVLRALNALGWVIPQEEHDAHELFHVLLTCLEEEAIRPQPLGCLSDALPTDNDDNSSLAGTATPVGGFRSFSSMAAGLGASQRIGDQPNRPSSAMLTDFLNMEYDESTSLQRLVRSEAHTPDSPASVCERDGNDRLGSVLLDAVSPGTPFGFPLVSNPDSLATPMLGGERSSRPRLPQSQQQQDEGLNRRVSSSCRSLERLHRGPGRVSIWSNMMPSQVAHPFQGAMGAQIVCNGCGSKSAVRYDKFDSITLNLPPQRRTGLSLGHLLSEYITSEDLSDVKCDSCNETTTHTKSVTFAKLPACLCIHVARTVWLPTGQVCKRKDYVHFPESLSMAPYSFVQPHLNSQAGTPWGSTMSLYSSSLPMNNGVGGGEGFGTMFPKNLYRLLAVVVHSGEANSGHFVTYRRGSLRNAHRWYYTSDTIVREVSIDEVLSVPAYLLFYDRGQQRQLNLR
# Experiments:
# Assay in all cases: MAPPIT interaction score (arbitrary units); higher = stronger binary interaction signal, active = hit call of the paper;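 active = MAPPIT score above the 99th percentile of random reference set scores in the same batch; inactive = at or below it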
# CG9825 = details: MAPPIT configuration: N-C; pair source set: screen_4
# CG9676 = details: MAPPIT configuration: N-N; pair source set: RRS
# CG9106 = details: MAPPIT configuration: N-N; pair source set: screen_2
# CanA1 = details: MAPPIT configuration: N-N; pair source set: Lit-BS-16
# Caf1-55 = details: pair source set: Lit-BM-16
# Rph = details: MAPPIT configuration: N-C; pair source set: RRS
# CHES-1-like = details: MAPPIT configuration: N-C; pair source set: screen_4
# Mf = details: MAPPIT configuration: N-C; pair source set: screen_3
# mri = details: MAPPIT configuration: N-N; pair source set: screen_1
# Caper = details: MAPPIT configuration: N-N; pair source set: DPIM
# CSN4 = details: MAPPIT configuration: N-C; pair source set: Lit-BM-16
# Cog6 = details: MAPPIT configuration: N-N; pair source set: Finley_Y2H
# CG9133 = details: MAPPIT configuration: N-N; pair source set: screen_1
# GstT2 = details: MAPPIT configuration: N-N; pair source set: screen_1
# CROT = details: MAPPIT configuration: N-N; pair source set: Curagen_high_conf
# 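Note: HEK293T cells with Epo stimulation, STAT-responsive firefly luciferase reporter, fold induction versus unstimulated cells divided by the larger fold induction of two negative controls lacking either bait or prey.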
binder,measurement,setting,value
B1,MAPPIT interaction score,CG9825,0.062 (inactive)
B2,MAPPIT interaction score,CG9825,-0.0656 (inactive)
B3,MAPPIT interaction score,CG9676,0.279 (inactive)
B4,MAPPIT interaction score,CG9106,3.9 (active)
B5,MAPPIT interaction score,CanA1,-0.226 (inactive)
B6,MAPPIT interaction score,Caf1-55; MAPPIT configuration: N-C,2.19 (inactive)
same,MAPPIT interaction score,Caf1-55; MAPPIT configuration: N-N,1.84 ± 0.68
same,MAPPIT interaction score,Rph,2.27 (inactive)
B7,MAPPIT interaction score,CHES-1-like,0.887 (inactive)
same,MAPPIT interaction score,Mf,3.01 (inactive)
same,MAPPIT interaction score,mri,1.83 (inactive)
B8,MAPPIT interaction score,Caper,-0.361 (inactive)
B9,MAPPIT interaction score,CSN4,1.74 (inactive)
same,MAPPIT interaction score,Cog6,-0.342 (inactive)
B10,MAPPIT interaction score,CG9133,1.51 (inactive)
same,MAPPIT interaction score,GstT2,2.34 (inactive)
B11,MAPPIT interaction score,CROT,2.05 (inactive)

# — the supplement of paper PMC10105736
